Bioassay records as filed in PubChem.
Cruzain Triton: qHTS Assay for Promiscuous and Specific Inhibitors of Cruzain (with detergent); Cruzipain (Trypanosoma cruzi), P25779; purified cruzain, Z-FR-AMC fluorescence, 0.01% Triton; Potency, µM, inactives show max response, negative = inhibition, usual class: inhibitors; 0.43% of 200,000 active;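 also: plate controls were neutral wells for no effect and buffer without enzyme for full effect; nearly all actives have a fitted effect of over 40% in size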
Target sequence (P25779 123-467 limits assumed): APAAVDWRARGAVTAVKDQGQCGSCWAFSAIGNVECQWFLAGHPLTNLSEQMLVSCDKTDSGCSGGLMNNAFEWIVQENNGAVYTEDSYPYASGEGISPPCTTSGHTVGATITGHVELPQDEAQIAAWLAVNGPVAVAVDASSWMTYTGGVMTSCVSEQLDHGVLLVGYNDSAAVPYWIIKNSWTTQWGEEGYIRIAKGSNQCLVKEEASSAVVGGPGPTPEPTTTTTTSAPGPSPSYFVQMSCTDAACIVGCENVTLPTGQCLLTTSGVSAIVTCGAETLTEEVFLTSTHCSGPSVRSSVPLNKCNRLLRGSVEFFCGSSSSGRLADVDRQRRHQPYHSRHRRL
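Cysteine protease activity tested under reducing, mildly acidic conditions (100 mM sodium acetate pH 5.5, 5 mM DTT) plus 0.01% Triton X-100. Cruzain 1.5 nM; substrate Z-FR-AMC 2 uM; 15 min compound preincubation at room temperature.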
Cruzain inh noDet: qHTS Assay for Promiscuous and Specific Inhibitors of Cruzain (without detergent); purified cruzain, Z-FR-AMC fluorescence, no detergent; 2.3% of 200,000 active; Cruzipain (Trypanosoma cruzi), P25779; Potency, µM, for the others: max response, negative = inhibition, most hits filed as inhibitors;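 also: plate controls were enzyme without inhibitor for no effect and buffer without enzyme for full effect; nearly all actives have a fitted effect of over 40% in size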
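Detergent-free condition (0.00005% Triton X-100) in acetate buffer pH 5.5 with DTT. 1.5 nM enzyme and compound were pre-mixed 15 min, then 2 uM Z-FR-AMC substrate added; reaction progress from fluorescence change between first and third reads (60 s).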
* marks the source's active call; other numbers are inactive results; ? = inconclusive. In the library only some 2.4% were active in any assay of this set; here they are far more common. Calls follow the shape of the dose curve; as a rule, active = well fitted curve in the direction sought with a large enough effect; inconclusive = small, poorly fitted or top-dose-only effect, or another doubt; inactive = no such curve, though single readings can be large; an effect the other way counts as inactive or inconclusive. Potency is read from the fitted curve at half-maximal effect.

SMILES	Cruzain Triton	Cruzain inh noDet
O=C1N/C(=C/c2ccc(N3CCCC3)cc2)C(=O)N1c1ccccc1	-6.0%	3.16µM*
COc1ccc(CNc2oc(-c3ccc(COc4ccc(Cl)cc4)o3)nc2C#N)cc1	-2.8%	-15.6%
COc1ccc(N2CSC3=C(C#N)C(c4cc(OC)ccc4OC)CC(=O)N3C2)c(OC)c1 (stereo not given)	-9.8%	3.0%
CC(NC(=O)OCc1ccccc1)C(=O)Oc1cc2oc(=O)cc(-c3ccccc3)c2cc1Cl (stereo not given)	22.4µM*	?
CC(C)C(NS(=O)(=O)c1c(Cl)cccc1Cl)C(=O)OCC(=O)c1c[nH]c2ccccc12 (stereo not given)	-11.1%	31.6µM*
Cc1ccc(Cn2c(C(=O)O)c(CNC3CCCCCC3)c3ccc(C)cc32)cc1	-0.1%	?
Cc1ccc(S(=O)(=O)CC#CCOC(=O)c2ccc([N+](=O)[O-])cc2)cc1	14.1µM*	12.6µM*
Cc1ccc(-n2c(=O)[nH]c3cc(C(=O)NCCc4ccccc4)ccc3c2=O)cc1	-1.3%	15.8µM*
c1ccc(Cn2nnc3c(Nc4ccc5c(c4)OCO5)nc(C4CC4)nc32)cc1	-2.1%	15.8µM*
COC(=O)c1cc2oc(C)cc2n1Cc1ccc(C)cc1	-0.6%	-7.2%
O=C(Nc1nnc(SCc2ccccc2)s1)c1cc2c(s1)CCCC2	-2.1%	?
CCOC(=O)CSc1nc2cc3c(cc2c(=O)n1CCCCCC(=O)NCc1ccc(OC)cc1)OCO3	1.8%	4.7%
O=C(Nc1nc2ccccc2n1CCN1CCCCC1)C1CCCCC1	0.7%	-5.2%
Cc1ccc(C2CC(=O)N3CN(Cc4ccco4)CSC3=C2C#N)cc1 (stereo not given)	-2.5%	-5.4%
O=C(Nc1ccc([N+](=O)[O-])cc1)C1CC1(c1ccccc1)c1ccccc1 (stereo not given)	-8.6%	5.0%
Nc1nonc1C(=O)N/N=C/c1ccc(-c2cccc([N+](=O)[O-])c2)o1	-11.3%	-16.2%
O=[N+]([O-])c1ccc(Nc2nc(N/N=C/c3cccc(F)c3)nc(N3CCCC3)n2)cc1	-2.9%	15.8µM*
O=C(c1ccccc1)c1nn(-c2cccc(Cl)c2)c2nc(-c3ccccc3)cc(=O)n12	4.5%	25.1µM*
N#C/C(=C\c1cn(Cc2ccccc2)c2ccccc12)C(=O)NCc1ccco1	-5.7%	-12.9%
Cc1cccc(N2CCn3c2nc2c3c(=O)n(C/C=C/c3ccccc3)c(=O)n2C)c1	2.8%	3.9%
Cc1ccc(CNC(=O)CSc2ncc(S(=O)(=O)c3ccc(C)c(Cl)c3)c(=O)[nH]2)cc1	-11.8%	?
O=c1oc2cc(OCc3ccc([N+](=O)[O-])cc3)ccc2c2c1CCCC2	1.2%	12.6µM*
COc1ccc(-c2cc3ccccc3oc2=O)cc1NC(=O)c1ccc(Br)o1	-21.0%	25.1µM*
CCN1C(=O)c2ccccc2S(=O)c2ccc(C(=O)NCc3ccc(Cl)cc3)cc21 (stereo not given)	-2.7%	-5.5%
Cc1nn(-c2ccccc2)c(N2CCCC2)c1/C=N/O	-1.5%	4.2%
SMILES	Cruzain Triton	Cruzain inh noDet
O=C(/C=C/c1ccc(O)c(O)c1)O[C@@H]1C[C@@](O)(C(=O)O)C[C@H](O)[C@@H]1O	-7.9%	-0.3%
COc1ccc(-n2c(C)cc(/C=C3\SC(=S)N(Cc4ccco4)C3=O)c2C)cc1	-4.6%	7.94µM*
Cc1c(/C=C2\SC(=O)N(CC(=O)Nc3ccc4c(c3)OCO4)C2=O)c2ccccc2n1C	-5.7%	?
COc1ccc(C2CC(c3ccccc3)=NN2C(=O)COC(=O)c2cccc(S(=O)(=O)N(C)C)c2)cc1 (stereo not given)	3.6%	?
Cc1ncc([N+](=O)[O-])n1CCN=[N+]=[N-]	0.5%	-8.4%
Cc1ccc(/C=C2\SC(=S)N(Cc3ccccc3)C2=O)o1	-12.6%	?
Cn1c(=O)c2sccc2n2c(CCC(=O)NCc3ccc(F)cc3)nnc12	0.3%	2.3%
O=C(/C=C/c1cccs1)Nc1ccc(N2CCOCC2)c(S(=O)(=O)Nc2cc(Cl)ccc2Cl)c1	-3.5%	5.01µM*
COc1ccc(-c2nnc(-c3ccc(N)cc3)o2)cc1	-4.6%	-17.3%
COc1cccc(OCc2nc3c4cnn(-c5ccccc5)c4ncn3n2)c1	8.2%	25.1µM*
Cn1nnnc1SCCCNCc1ccccc1OCc1ccccc1Cl	-7.3%	-11.0%
CS(=O)(=O)N(CC(=O)Nc1ccc2c(c1)OCCO2)Cc1ccccc1	1.4%	-0.5%
Cn1cccc1/C=C1\C(=O)NC(=O)N(CCC2=CCCCC2)C1=O	-5.5%	20µM*
Oc1ccc(C=Nc2cccc3ncccc23)c(O)c1	-2.7%	-7.1%
CCOc1ccc(C2=C(C=Nc3c(C)n(C)n(-c4ccccc4)c3=O)C(c3ccc(F)cc3)c3ccccc3O2)cc1 (stereo not given)	4.4%	3.16µM*
N#Cc1c(C(F)(F)F)cc(-c2cccs2)nc1SCc1cccnc1	31.6µM*	?
O=C(CC1S/C(=N/N=C/c2c[nH]c3ccc(OCc4ccccc4)cc23)NC1=O)Nc1ccccc1 (stereo not given)	-3.5%	6.31µM*
COc1ccccc1/C=C/c1nc2ccccc2n1C(C)C	-12.6%	5.3%
Cc1ccc(CCNC(=O)Cn2nc(-c3ccc(C)cc3)ccc2=O)cc1	0.3%	18.8%
COc1ccc2c(c1)CC(C(=O)Nc1ccc(Br)c(C)c1)CO2 (stereo not given)	-1.3%	-12.2%
S=C(Nc1ccc(OCc2ccccc2)cc1)Nc1cccc(Cl)c1Cl	-4.8%	?
Cc1cc(NC(=O)c2ccc3c(c2)C(=O)N(C2CCCCC2)C3=O)no1	5.5%	6.31µM*
COc1ccc(Cl)cc1N(C)C(=O)Cn1cnc2sc(C)c(S(=O)(=O)N3CCN(c4ncccn4)CC3)c2c1=O	-4.7%	?
Cc1cccc(NC(=O)CNc2cc(C)ccc2C)c1	-4.6%	20µM*
CCn1c(O)c(/C=C2\C=Nc3ccccc32)sc1=Nc1ccccc1	1.8%	0.7%
SMILES	Cruzain Triton	Cruzain inh noDet
Cc1ccc(C)c(N2CCN(S(=O)(=O)c3cc(C(=O)Nc4cc(Cl)cc(Cl)c4)ccc3F)CC2)c1	0.5%	-11.6%
O=C(CNC(=O)C1CCCCC1)Nc1ccc(Cl)cc1	1.5%	-1.8%
CCNc1ncc2ncc(=O)n(C[C@H]3CCCO3)c2n1	-14.6%	-14.5%
CCOC(=O)c1sc2ccccc2c1S(=O)(=O)Nc1cccc(C(F)(F)F)c1	-9.7%	5.7%
O=C1c2oc3ccccc3c(=O)c2C(c2cccc(O)c2)N1Cc1ccc(F)cc1 (stereo not given)	-6.6%	-2.0%
COc1cc2c(cc1OC)C(COc1ccc3c(C)cc(=O)oc3c1)N(C(=O)c1ccc(C)c(C)c1)CC2 (stereo not given)	2.6%	-2.2%
Cc1ccc(NC(=O)NCCOCCn2c(=O)oc3ccccc32)cc1C	-0.3%	9.7%
COc1ccc(C2=C(C)C(=O)N(Cc3ccc(C(=O)NC(C)c4ccccc4)cc3)S2(=O)=O)cc1 (stereo not given)	-10.2%	15.8µM*
CCN(CC)C(=O)c1sc(NC(=O)C2c3ccccc3Oc3ccccc32)c(C(=O)OC(C)C)c1C	-0.5%	-7.4%
Cc1cccc(NC(=S)NC(=O)c2cc(-c3ccccc3)nc3ccccc23)c1	7.9%	20µM*
CCOc1ccc(NC(=O)c2cc3c(=O)n4cccc(C)c4nc3s2)cc1	-2.1%	-11.8%
